Data: paper PMC7862700, “An all-to-all approach to the identification of sequence-specific readers for epigenetic DNA modifications on cytosine”

Legend:
Experiment in all cases: DAPPL (digital affinity profiling via proximity ligation, sequencing); 10 mM Tris-HCl pH 7.5, 50 mM NaCl, 1 mM DTT, 4% glycerol, room temperature, 30 min; GST-TFs on glutathione beads, 16-mer random dsDNA library, 0.1% formaldehyde crosslink after washing; high values mean tight binding
[1] = target: T1, FLI1 (Homo sapiens, UniProt Q01543 1-452); settings: protein: recombinant; tags: N-terminal GST; dsDNA, one strand shown
T1 sequence: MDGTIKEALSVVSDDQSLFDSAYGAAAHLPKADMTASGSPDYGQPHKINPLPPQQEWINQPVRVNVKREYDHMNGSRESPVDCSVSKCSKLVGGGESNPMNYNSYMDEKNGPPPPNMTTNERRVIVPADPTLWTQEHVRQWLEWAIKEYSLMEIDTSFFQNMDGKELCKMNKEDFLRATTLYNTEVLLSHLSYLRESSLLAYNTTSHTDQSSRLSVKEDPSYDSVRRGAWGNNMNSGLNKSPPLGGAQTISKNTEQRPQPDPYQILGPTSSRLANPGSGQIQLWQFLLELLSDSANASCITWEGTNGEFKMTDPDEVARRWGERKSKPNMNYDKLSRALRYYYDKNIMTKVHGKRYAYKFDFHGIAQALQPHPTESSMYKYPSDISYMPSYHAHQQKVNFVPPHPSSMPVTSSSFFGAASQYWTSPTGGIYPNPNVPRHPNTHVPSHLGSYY
In short: (§1)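 Binding signal is each hexamer's read frequency for a factor divided by its frequency in the tag-only sample. The factors were GST-fused human transcription factors from yeast, captured on glutathione beads, DNA-barcoded and pooled with that sample. Pools were incubated with 200 nmole of a random double-stranded 16-mer DNA library in Tris/NaCl/DTT/glycerol buffer at room temperature for 30 min, then washed, crosslinked with 0.1% formaldehyde, proximity-ligated with BsaI/T4 ligase (1 h, 37 °C), PCR-amplified and sequenced on an Illumina NextSeq500.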

[2] = target: T2, ELK1 (Homo sapiens, UniProt P19419 1-428); settings: protein: recombinant; tags: N-terminal GST; dsDNA, one strand shown
T2 sequence: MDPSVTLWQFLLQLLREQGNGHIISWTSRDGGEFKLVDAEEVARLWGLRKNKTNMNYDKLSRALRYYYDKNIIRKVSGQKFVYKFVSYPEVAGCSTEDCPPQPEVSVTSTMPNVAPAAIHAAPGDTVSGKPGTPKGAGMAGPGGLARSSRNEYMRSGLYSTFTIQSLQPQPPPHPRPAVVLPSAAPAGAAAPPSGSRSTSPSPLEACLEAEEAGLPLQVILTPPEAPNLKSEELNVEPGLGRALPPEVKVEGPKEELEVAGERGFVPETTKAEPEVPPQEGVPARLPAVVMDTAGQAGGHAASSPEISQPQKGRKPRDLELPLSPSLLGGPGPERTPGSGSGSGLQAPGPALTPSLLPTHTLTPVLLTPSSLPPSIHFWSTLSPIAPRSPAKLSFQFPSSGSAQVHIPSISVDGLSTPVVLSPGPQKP
In short: as §1

[3] = target: T3, GABPA (Homo sapiens, UniProt Q06546 1-454); settings: protein: recombinant; tags: N-terminal GST; dsDNA, one strand shown
T3 sequence: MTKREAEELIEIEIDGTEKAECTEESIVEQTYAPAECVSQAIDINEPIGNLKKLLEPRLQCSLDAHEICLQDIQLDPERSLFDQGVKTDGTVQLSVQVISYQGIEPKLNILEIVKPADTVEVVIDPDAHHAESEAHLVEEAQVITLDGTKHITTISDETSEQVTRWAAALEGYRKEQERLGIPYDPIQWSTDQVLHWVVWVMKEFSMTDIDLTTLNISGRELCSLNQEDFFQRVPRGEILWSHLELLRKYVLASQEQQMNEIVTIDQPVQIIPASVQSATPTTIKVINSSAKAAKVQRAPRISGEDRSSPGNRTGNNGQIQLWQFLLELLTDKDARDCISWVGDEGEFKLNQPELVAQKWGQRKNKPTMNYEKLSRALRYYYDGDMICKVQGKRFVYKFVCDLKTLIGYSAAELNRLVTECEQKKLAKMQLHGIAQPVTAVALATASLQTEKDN
In short: as §1

[4] = target: T4, ERG (Homo sapiens, UniProt P11308 1-479); settings: protein: recombinant; tags: N-terminal GST; dsDNA, one strand shown
T4 sequence: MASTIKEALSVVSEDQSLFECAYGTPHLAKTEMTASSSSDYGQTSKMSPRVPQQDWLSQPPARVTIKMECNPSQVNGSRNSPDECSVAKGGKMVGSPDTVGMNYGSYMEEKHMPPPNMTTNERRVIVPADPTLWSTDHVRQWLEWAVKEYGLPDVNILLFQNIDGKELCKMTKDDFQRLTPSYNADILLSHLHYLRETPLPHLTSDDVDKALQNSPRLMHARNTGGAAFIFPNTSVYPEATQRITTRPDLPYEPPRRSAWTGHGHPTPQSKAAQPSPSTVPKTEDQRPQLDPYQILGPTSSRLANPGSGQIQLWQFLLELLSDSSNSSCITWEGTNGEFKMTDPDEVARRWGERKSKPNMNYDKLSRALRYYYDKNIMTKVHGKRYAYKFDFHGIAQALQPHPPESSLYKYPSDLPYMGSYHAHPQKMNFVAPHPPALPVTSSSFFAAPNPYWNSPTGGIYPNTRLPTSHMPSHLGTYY
In short: as §1

[5] = target: ELF1 (Homo sapiens, UniProt P32519 1-619); settings: protein: recombinant; tags: N-terminal GST; dsDNA, one strand shown
ELF1, sequence (P32519 whole entry): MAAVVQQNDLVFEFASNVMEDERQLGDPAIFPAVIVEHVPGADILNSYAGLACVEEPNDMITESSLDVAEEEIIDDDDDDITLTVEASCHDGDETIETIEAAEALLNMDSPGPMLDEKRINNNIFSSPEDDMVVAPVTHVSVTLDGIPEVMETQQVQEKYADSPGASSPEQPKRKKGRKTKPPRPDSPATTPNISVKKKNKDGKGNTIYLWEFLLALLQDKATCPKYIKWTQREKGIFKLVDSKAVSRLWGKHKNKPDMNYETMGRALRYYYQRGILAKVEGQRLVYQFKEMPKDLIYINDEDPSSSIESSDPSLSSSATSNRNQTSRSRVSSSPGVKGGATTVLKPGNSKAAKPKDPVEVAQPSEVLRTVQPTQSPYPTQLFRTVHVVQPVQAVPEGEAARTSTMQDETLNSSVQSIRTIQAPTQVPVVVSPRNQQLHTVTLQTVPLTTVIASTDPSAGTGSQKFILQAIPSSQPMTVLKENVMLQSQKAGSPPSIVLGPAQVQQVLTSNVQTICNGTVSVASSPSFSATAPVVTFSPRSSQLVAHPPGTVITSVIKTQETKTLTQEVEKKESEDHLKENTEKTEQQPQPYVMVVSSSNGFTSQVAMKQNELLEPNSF
In short: as §1

[6] = target: T5, EHF (Homo sapiens, UniProt Q9NZC4 1-300); settings: protein: recombinant; tags: N-terminal GST; dsDNA, one strand shown
T5 sequence: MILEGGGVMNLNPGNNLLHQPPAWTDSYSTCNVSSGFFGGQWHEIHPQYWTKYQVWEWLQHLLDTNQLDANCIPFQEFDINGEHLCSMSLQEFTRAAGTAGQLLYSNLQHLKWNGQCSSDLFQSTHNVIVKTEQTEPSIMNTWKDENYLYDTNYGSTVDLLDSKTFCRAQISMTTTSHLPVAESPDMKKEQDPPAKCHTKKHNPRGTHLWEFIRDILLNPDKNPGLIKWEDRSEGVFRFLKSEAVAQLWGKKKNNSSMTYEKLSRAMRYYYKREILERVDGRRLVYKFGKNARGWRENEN
In short: as §1

[7] = target: SPI1 (Homo sapiens, UniProt P17947 1-270); settings: protein: recombinant; tags: N-terminal GST; dsDNA, one strand shown
In short: as §1

[8] = target: SPIB (Homo sapiens, UniProt Q01892 1-262); settings: protein: recombinant; tags: N-terminal GST; dsDNA, one strand shown
SPIB, sequence (Q01892 whole entry): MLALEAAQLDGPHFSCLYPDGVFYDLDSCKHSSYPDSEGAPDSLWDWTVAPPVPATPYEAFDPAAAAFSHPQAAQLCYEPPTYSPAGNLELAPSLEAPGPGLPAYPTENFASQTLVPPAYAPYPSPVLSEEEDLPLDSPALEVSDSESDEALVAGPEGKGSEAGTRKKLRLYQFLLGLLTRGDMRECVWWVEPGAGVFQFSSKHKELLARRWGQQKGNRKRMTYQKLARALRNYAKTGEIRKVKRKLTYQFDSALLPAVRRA
In short: as §1

[9] = target: T6, ELK3 (Homo sapiens, UniProt P41970 1-407); settings: protein: recombinant; tags: N-terminal GST; dsDNA, one strand shown
T6 sequence: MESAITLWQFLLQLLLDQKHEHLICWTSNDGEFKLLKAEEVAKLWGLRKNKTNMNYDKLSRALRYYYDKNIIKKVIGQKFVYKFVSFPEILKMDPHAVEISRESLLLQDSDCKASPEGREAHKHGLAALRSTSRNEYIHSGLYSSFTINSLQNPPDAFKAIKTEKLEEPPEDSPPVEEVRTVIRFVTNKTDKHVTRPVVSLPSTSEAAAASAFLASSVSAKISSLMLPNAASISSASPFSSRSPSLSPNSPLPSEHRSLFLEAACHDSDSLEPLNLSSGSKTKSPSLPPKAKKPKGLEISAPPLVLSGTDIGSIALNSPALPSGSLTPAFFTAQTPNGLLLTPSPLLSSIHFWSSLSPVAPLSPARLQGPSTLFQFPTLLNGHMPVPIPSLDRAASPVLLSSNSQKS
In short: as §1

[10] = target: T7, FEV (Homo sapiens, UniProt Q99581 1-238); settings: protein: recombinant; tags: N-terminal GST; dsDNA, one strand shown
T7 sequence: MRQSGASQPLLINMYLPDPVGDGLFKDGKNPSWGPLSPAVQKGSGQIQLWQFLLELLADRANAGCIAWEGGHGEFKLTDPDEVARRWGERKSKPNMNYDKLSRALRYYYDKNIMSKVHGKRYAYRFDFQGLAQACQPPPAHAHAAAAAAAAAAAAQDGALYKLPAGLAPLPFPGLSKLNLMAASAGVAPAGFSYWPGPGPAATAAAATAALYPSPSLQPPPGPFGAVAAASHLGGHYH
In short: as §1

[11] = target: ETV5 (Homo sapiens, UniProt P41161 1-510); settings: protein: recombinant; tags: N-terminal GST; dsDNA, one strand shown
ETV5, sequence (P41161 whole entry): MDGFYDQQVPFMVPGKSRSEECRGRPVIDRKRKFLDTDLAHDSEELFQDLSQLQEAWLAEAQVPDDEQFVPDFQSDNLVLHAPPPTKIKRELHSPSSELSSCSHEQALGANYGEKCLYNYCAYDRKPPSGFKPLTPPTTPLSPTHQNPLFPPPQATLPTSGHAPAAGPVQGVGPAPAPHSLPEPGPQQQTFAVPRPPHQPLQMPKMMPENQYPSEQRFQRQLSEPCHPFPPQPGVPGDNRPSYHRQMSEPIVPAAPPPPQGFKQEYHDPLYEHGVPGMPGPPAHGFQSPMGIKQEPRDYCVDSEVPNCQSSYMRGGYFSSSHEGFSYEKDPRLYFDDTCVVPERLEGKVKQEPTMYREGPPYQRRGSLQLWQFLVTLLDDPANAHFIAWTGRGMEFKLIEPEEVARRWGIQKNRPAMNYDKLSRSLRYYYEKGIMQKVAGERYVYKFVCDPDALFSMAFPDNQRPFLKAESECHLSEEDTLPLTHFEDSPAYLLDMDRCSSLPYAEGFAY
In short: as §1

[12] = target: HSF1 (Homo sapiens, UniProt Q00613 1-529); settings: protein: recombinant; tags: N-terminal GST; chain copies: 3; dsDNA, one strand shown
HSF1, sequence (Q00613 whole entry): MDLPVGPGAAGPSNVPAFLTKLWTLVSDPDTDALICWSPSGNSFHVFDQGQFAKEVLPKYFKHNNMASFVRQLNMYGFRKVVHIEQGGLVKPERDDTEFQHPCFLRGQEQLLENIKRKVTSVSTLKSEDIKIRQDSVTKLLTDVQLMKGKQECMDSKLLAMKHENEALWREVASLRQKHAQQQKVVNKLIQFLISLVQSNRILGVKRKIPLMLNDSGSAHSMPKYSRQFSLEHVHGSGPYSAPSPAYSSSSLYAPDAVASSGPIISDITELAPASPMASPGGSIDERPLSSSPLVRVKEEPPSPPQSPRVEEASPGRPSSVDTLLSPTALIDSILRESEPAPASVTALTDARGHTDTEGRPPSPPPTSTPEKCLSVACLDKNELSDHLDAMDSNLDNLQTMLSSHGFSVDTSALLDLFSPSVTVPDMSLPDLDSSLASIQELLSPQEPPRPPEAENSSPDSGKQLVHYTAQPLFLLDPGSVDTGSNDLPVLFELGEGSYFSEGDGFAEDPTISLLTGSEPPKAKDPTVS
In short: as §1

[13] = target: T8, SPIC (Homo sapiens, UniProt Q8N5J4 1-248); settings: protein: recombinant; tags: N-terminal GST; dsDNA, one strand shown
T8 sequence: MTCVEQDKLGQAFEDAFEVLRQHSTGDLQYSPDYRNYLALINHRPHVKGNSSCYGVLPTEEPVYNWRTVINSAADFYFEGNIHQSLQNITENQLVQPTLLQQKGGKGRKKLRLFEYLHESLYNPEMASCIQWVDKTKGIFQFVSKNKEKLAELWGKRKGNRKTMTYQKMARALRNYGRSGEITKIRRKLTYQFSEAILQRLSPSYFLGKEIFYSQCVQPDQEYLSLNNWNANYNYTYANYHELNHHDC
In short: as §1

[14] = target: ELF4 (Homo sapiens, UniProt Q99607 1-663); settings: protein: recombinant; tags: N-terminal GST; dsDNA, one strand shown
ELF4, sequence (Q99607 whole entry): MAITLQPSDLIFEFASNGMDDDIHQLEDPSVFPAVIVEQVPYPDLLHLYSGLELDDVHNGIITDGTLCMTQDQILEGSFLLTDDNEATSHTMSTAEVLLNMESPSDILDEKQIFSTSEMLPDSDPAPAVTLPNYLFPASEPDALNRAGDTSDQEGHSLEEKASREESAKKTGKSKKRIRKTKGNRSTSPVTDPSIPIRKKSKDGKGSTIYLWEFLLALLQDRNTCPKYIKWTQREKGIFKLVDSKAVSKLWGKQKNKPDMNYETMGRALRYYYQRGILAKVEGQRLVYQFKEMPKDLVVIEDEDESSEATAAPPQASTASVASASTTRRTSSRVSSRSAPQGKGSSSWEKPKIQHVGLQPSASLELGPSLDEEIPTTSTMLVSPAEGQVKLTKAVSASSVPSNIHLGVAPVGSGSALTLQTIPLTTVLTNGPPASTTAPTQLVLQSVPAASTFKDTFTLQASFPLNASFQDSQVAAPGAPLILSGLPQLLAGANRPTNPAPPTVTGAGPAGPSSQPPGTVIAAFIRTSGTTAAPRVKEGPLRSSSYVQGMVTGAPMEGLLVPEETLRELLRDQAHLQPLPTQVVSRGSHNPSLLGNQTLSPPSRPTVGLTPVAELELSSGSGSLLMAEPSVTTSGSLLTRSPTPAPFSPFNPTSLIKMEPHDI
In short: as §1

[15] = target: T9, ELK4 (Homo sapiens, UniProt P28324-2 1-405); settings: protein: recombinant; tags: N-terminal GST; dsDNA, one strand shown
T9 sequence: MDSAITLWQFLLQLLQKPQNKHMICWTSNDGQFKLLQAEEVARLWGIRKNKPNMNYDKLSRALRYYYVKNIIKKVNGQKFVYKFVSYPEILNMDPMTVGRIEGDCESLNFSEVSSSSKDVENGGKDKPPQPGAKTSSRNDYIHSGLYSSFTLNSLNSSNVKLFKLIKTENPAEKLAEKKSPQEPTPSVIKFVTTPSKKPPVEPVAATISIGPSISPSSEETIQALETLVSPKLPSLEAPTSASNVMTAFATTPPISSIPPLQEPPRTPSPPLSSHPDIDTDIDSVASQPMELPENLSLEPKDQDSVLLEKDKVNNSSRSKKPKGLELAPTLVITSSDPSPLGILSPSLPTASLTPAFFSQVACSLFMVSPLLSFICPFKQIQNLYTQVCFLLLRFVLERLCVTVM
In short: as §1

[16] = target: T10, ETV2 (Homo sapiens, UniProt O00321 1-342); settings: protein: recombinant; tags: N-terminal GST; dsDNA, one strand shown
T10 sequence: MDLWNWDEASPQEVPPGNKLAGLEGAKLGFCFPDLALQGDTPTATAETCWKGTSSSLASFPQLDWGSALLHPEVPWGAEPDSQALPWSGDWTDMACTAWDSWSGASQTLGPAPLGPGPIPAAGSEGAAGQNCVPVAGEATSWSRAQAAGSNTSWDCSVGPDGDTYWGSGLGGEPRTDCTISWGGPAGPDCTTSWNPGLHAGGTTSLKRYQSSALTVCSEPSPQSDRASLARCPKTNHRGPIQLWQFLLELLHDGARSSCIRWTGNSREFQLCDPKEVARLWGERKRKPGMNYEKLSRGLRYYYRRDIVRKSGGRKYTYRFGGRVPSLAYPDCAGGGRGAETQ
In short: as §1

[17] = target: T11, ELF3 (Homo sapiens, UniProt P78545 1-371); settings: protein: recombinant; tags: N-terminal GST; dsDNA, one strand shown
T11 sequence: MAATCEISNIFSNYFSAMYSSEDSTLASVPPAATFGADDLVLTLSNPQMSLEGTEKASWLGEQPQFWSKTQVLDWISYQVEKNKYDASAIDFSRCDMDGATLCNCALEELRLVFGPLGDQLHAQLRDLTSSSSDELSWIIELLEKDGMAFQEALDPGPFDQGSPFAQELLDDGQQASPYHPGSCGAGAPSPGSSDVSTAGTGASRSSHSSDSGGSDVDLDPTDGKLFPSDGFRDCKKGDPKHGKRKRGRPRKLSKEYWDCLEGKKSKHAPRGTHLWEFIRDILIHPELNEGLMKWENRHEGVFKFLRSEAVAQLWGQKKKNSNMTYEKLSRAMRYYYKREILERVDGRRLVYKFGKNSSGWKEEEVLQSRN
In short: as §1

[18] = target: CRX (Homo sapiens, UniProt O43186 1-299); settings: protein: recombinant; tags: N-terminal GST; dsDNA, one strand shown
CRX, sequence (O43186 whole entry): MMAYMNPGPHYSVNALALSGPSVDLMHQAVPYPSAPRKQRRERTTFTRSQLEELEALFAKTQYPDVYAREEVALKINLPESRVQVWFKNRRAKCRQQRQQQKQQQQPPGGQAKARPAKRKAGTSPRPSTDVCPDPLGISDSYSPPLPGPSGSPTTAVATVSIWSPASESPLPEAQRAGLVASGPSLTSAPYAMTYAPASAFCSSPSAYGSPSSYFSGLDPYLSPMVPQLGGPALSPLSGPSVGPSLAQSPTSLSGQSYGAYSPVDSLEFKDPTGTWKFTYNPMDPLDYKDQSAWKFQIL
In short: as §1

[19] = target: ETV1 (Homo sapiens, UniProt P50549 1-477); settings: protein: recombinant; tags: N-terminal GST; dsDNA, one strand shown
ETV1, sequence (P50549 whole entry): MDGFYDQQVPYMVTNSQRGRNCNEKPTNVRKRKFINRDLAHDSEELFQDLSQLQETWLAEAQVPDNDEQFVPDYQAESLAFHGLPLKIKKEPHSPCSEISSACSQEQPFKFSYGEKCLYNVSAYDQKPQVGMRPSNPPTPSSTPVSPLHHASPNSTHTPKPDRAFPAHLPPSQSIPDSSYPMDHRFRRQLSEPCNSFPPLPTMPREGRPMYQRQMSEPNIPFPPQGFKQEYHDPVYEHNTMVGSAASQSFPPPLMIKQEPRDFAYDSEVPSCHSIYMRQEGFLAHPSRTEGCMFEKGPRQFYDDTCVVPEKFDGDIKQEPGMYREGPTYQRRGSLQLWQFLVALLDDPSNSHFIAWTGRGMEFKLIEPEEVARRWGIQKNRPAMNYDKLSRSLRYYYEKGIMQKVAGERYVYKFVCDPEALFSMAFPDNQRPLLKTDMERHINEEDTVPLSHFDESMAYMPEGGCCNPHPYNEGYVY
In short: as §1

With AAACTT the binding signal [1] was 1.27 fold enrichment (6-mer frequency, TF over GST control), the binding signal [2] was 1.22 fold enrichment (6-mer frequency, TF over GST control) and the binding signal [3] was 1.31 fold enrichment (6-mer frequency, TF over GST control). The binding signal [4] was 1.24 fold enrichment (6-mer frequency, TF over GST control), the binding signal [5] was 1.24 fold enrichment (6-mer frequency, TF over GST control) and the binding signal [6] was 1.31 fold enrichment (6-mer frequency, TF over GST control). The binding signal [7] was 1.24 fold enrichment (6-mer frequency, TF over GST control), the binding signal [8] was 1.25 fold enrichment (6-mer frequency, TF over GST control) and the binding signal [9] was 1.3 fold enrichment (6-mer frequency, TF over GST control). For the same sequence, the binding signal [10] was 1.3 fold enrichment (6-mer frequency, TF over GST control), the binding signal [11] was 1.22 fold enrichment (6-mer frequency, TF over GST control) and the binding signal [12] was 1.37 fold enrichment (6-mer frequency, TF over GST control). The binding signal [13] was 1.36 fold enrichment (6-mer frequency, TF over GST control), the binding signal [14] was 1.26 fold enrichment (6-mer frequency, TF over GST control) and the binding signal [15] was 1.23 fold enrichment (6-mer frequency, TF over GST control). The binding signal [16] was 1.28 fold enrichment (6-mer frequency, TF over GST control), the binding signal [17] was 1.13 fold enrichment (6-mer frequency, TF over GST control) and the binding signal [18] was 1.21 fold enrichment (6-mer frequency, TF over GST control). The binding signal [19] was 1.27 fold enrichment (6-mer frequency, TF over GST control).
